# Measurements reported in PubChem BioAssay (NCI).
# The panel holds about 83,000 compounds, 20% with a hit somewhere; the sample as a whole holds those more often.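 Plates (96-well) were seeded with cells, treated with compound at one concentration, and incubated for 48 hours before percent growth was determined.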 Activity calls are given as the source filed them. How the source made its calls: active means growth percent below 10; inactive means the rest.
# Test system: NCI-H460 lung
# Assay: NCI-60 one-dose screen, 48 h (100 = growth as untreated, 0 = no growth, -100 = all killed)
# Conditions: 10 µM unless noted
row,SMILES,growth
1,CCn1c(Cc2ccccc2Nc2c(Cl)cccc2Cl)nnc1SCC(=O)Nc1cccc(OC)c1,84.8% (inactive)
2,COc1ccc2nc(C)cc(Sc3nc4ccccc4s3)c2c1,34.6% (inactive)
3,COc1cnc2c(c1)C(=O)c1c-2n(CCCN2CCN(C)CC2)c(=O)c2cc(Cl)ccc12,6.14% (active)
4,c1cn2cc(-c3ccc4ncn(C5CCCCC5)c4c3)nc(-c3ccc4c(c3)ncn4C3CCCCC3)c2n1,-48.5% (active)
5,CN1C(=O)N(C)C2C1NN=c1s/c(=C\c3ccc(C(F)(F)F)cc3)c(=O)n12 (stereo not drawn),11.7% (inactive)
6,CN1C(=O)N(C)C2C1NN=c1s/c(=C\c3ccsc3)c(=O)n12 (stereo not drawn),18.2% (inactive)
7,C/C(=N\Nc1ccc([N+](=O)[O-])cn1)c1ccc(N)cc1,110% (inactive)
8,COc1ccccc1/C=N\Nc1ccc([N+](=O)[O-])cn1,123% (inactive)
9,CCCCCCCCCCCCCCCCCC(=O)[O][Sn]([CH2]CCC)([CH2]CCC)[CH2]CCC,-88.9% (active)
10,C[C@H](NC(=O)c1snnc1C1CC1)c1c(F)cccc1Cl,110% (inactive)
11,CC(C)c1cccc(C#N)c1,103% (inactive)
12,CN1C(=O)N(C)C2C1NN=c1s/c(=C\c3ccc(Br)cc3)c(=O)n12 (stereo not drawn),13.4% (inactive)
13,O=C1SCN(Cc2ccccc2)CN1Cc1ccccc1,107% (inactive)
14,C[N+](C)(C)CC(=O)N/N=C\c1ccco1,108% (inactive)
15,COc1cc(C2CC(c3ccc(Cl)cc3)=NN2C(C)=O)ccc1Oc1nc2c(c(=O)n(C)c(=O)n2C)n1C (stereo not drawn),88.1% (inactive)
16,CCN1CCN(Cc2ccc(NC(=O)Nc3ccc(-n4ccc5c(NC(=O)c6ccccc6)nccc54)cc3)cc2C(F)(F)F)CC1,-44.3% (active)
17,Nc1nc(N)c2cc(NCc3ccc(Cl)c(Cl)c3)ccc2n1,-75.7% (active)
18,O=c1oc2ccccc2cc1-c1cc(-c2ccc(-c3cc(-c4cc5ccccc5oc4=O)nc(-c4cc5ccccc5oc4=O)c3)cc2)cc(-c2cc3ccccc3oc2=O)n1,106% (inactive)
19,C=C1C(=O)O[C@H]2[C@H]1CC/C(COC(=O)N[C@@H](Cc1c[nH]c3ccccc13)C(=O)OC)=C\CC[C@@]1(C)O[C@@H]21,40.5% (inactive)

row,SMILES,growth
1,COc1cc(OC)c(Cl)cc1N,103% (inactive)
2,COC(=O)c1ccc2c(c1)nc(-c1cc3ccccc3[nH]c1=O)n2-c1cc(C(C)(C)C)[nH]n1,45.4% (inactive)
3,Fc1ccc(-c2nc(-c3ccc(-c4nc5ccc(F)cc5[nH]4)cc3)no2)cc1,67.4% (inactive)
4,CCCC(CCC)(C(N)=O)C(=O)O,115% (inactive)
5,CNC(=O)OC1C(O[C@H]2C[C@H]3[C@@H]4CC=C5C[C@@H](O)CC[C@]5(C)[C@H]4CC[C@]3(C)[C@H]2[C@H](C)C(=O)CCC(C)C)OCC(O)C1OC1OCC(O)C(O)C1OC(=O)c1ccc(OC)cc1 (stereo partly drawn),1.55% (active)
6,CC(=O)O[C@@H]1CC2C(C)(C)CCCC2(C)C2=C1C(=O)C(C(C)C)=CC2=O (stereo partly drawn),-8.52% (active)
7,CC(=O)Oc1c(Cl)c(Cl)c(Cl)c(Cl)c1Cl,105% (inactive)
8,Oc1c(C(Nc2ccccc2Br)c2ccccc2)ccc2cccnc12 (stereo not drawn),5.78% (active)
9,O=C1C(Cl)=C(Nc2cccc3ccccc23)C(=O)c2ccccc21,90.7% (inactive)
10,Nc1c(C(=O)Nc2ccccc2)sc2nc3c(cc12)C(=O)CCC3,12.9% (inactive)
11,CCOCCNc1ccc(S(=O)(=O)c2ccc(N)cc2)cc1N,109% (inactive)
12,CCCCSc1ncnc2c1ncn2C1CCCCO1 (stereo not drawn),111% (inactive)
13,CCNCCCn1c2c(c3ccc(Cl)cc3c1=O)C(=O)c1cc(OC)cnc1-2,-69.9% (active)
14,COc1ccc2nc3ccccc3c(NCc3ccc(C)cc3)c2c1,10% (inactive)
15,C=CCOC(=O)C1=C(C)NC2=C(C(=O)CCC2)C1c1ccc(F)cc1 (stereo not drawn),106% (inactive)
16,O=C(O)C(CCc1ccccc1)NCc1ccccc1 (stereo not drawn),116% (inactive)
17,COc1ncnc2[nH]cc(CN3CCN(c4ccc(F)cc4)CC3)c12,108% (inactive)
18,O=S(=O)(Cc1ccc(Cl)cc1Cl)c1ccc(Cl)cc1,18.4% (inactive)
19,COc1ccc(-c2nc3ccccc3n3cccc23)cc1,112% (inactive)
